C8 TRAIL sens – caspase-8 TRAIL sensitization. NB7+C8 cells + TRAIL, ATPlite viability luminescence. inhibition (viability loss, TRAIL sensitization), % at 10 µM. 360,000 tested, 1% active. AID 624354;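 active = compounds causing at least 50% loss of cell viability in the single-dose screen, relative to plate controls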
aSyn 5UTR inh – 5' untranslated region of α-synuclein, MLPCN primary screen; 300,000 tested, 0.82% active; inhibition, % (tested at 7.5 µM); alpha-synuclein 5'UTR reporter, inhibitor activity; in the data active = inhibition above about 60%;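 also: H4 neuroglioblastoma cells stably carrying SNCA 5'UTR luciferase fusion; 0% = DMSO wells and 100% = positive control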
HIF-2a block – inhibitors of HIF-2a; 786-0 RCC cells HIF-2a reporter, luciferase luminescence, overnight; inhibition, % at 18.8 µM; 360,000 tested, 0.72% active;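 active = inhibition of the luminescence signal of 40% or more relative to plate controls, in a single-dose primary screen at 18.75 µM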
TROY signal inh – TROY signaling inhibition; Q293 LMP1-TROYcd NF-kB luciferase reporter, 4 h; inhibition, % at 10 µM; 360,000 tested, 0.98% active; AID 1347056;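 active = compounds whose plate-normalised and pattern-corrected inhibition of the luciferase reporter signal at the single screening dose is 50% or more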
TWEAK-Fn14 inh – TWEAK-Fn14 signaling inhibition | TWEAK-stimulated Fn14 reporter cells, luciferase luminescence, 8 h | inhibition, % at 10 µM | 360,000 tested, 2% active | AID 1159606; in the data active = inhibition above about 50%
HSP90 inh – HSP90 refolding inhibition in rabbit reticulocyte lysate. 290,000 tested, 0.91% active. luciferase refolding luminescence, 3 h. inhibition, % at 5.6 µM. AID 1789;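 active = inhibition above the screen-wide mean plus 3 SD, computed separately per campaign, cut at about 16% in these data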;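 also: 0% = DMSO wells and 100% = 60 µM geldanamycin wells; inhibitors lower the luminescence because luciferase stays unfolded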
Numbers without * were called inactive. An excerpt weighted towards active compounds, which were near 3.9% of everything screened.

Results for O=C1[C@H]2[C@@H](/C=C/c3ccccc3)N3C(=O)CN(CC4CC4)C(=O)[C@@]3(Cc3ccccc3)[C@H]2C(=O)N1c1ccccc1 ?
C8 TRAIL sens: 55*; aSyn 5UTR inh: 27; HIF-2a block: 5; TROY signal inh: -28; TWEAK-Fn14 inh: -18; HSP90 inh: -2

What do the screens show for `CC(C)(C)OC(=O)C(Oc1ccccc1[N+](=O)[O-])C(=O)OC(C)(C)C`?
C8 TRAIL sens: -10; HIF-2a block: 6

What do the screens show for `Cc1cc(C(=O)Nc2cccc(-c3ccc(N4CCOCC4)nn3)c2)ccc1[N+](=O)[O-]`?
C8 TRAIL sens: 51*; aSyn 5UTR inh: -110; HIF-2a block: -222; TROY signal inh: -40; TWEAK-Fn14 inh: -14

How did Cc1ccc(/C=N/NC(=O)C2CC(=O)N(c3ccccc3)C2)s1 (configuration not stated) do in these assays?
C8 TRAIL sens: -20; aSyn 5UTR inh: -42; HIF-2a block: -4; TROY signal inh: -28; TWEAK-Fn14 inh: 10; HSP90 inh: -7

How did O=C(Nc1ccc(Cl)c(C(F)(F)F)c1)c1ccncc1 do in these assays?
C8 TRAIL sens: 9; aSyn 5UTR inh: 1; HIF-2a block: -18; TROY signal inh: 7; TWEAK-Fn14 inh: 13; HSP90 inh: 0

Results for COc1ccc(OC)c(Nc2nc(N)nc(CCl)n2)c1 ?
C8 TRAIL sens: 92*; aSyn 5UTR inh: 17; HIF-2a block: 18; TROY signal inh: 0; TWEAK-Fn14 inh: 7; HSP90 inh: 2

Results for COCCNc1nc(Nc2ccc(C#N)cc2)c2sccc2n1 ?
C8 TRAIL sens: 13; HIF-2a block: -1; TROY signal inh: -2; TWEAK-Fn14 inh: -26

How did CCc1nc2ccc(C(=O)NCCC(C)C)cn2c1N(CC)CCOC do in these assays?
C8 TRAIL sens: -5; HIF-2a block: 5; TROY signal inh: -5; TWEAK-Fn14 inh: 0

What do the screens show for `Cc1sc2ncnc(N3CCC(C(=O)Nc4cc(Cl)ccc4Cl)CC3)c2c1C`?
C8 TRAIL sens: 2; aSyn 5UTR inh: -7; HIF-2a block: 1; TROY signal inh: 40; TWEAK-Fn14 inh: 10

What do the screens show for `Cc1ccc(C=Nc2ccc(N(C)C)cc2)o1`?
C8 TRAIL sens: 2; aSyn 5UTR inh: -139; HIF-2a block: -137; TROY signal inh: 5; TWEAK-Fn14 inh: 62*; HSP90 inh: -1

What do the screens show for `CCCn1c(C)cc(C(=O)CSc2nc3ccccc3c(=O)n2Cc2ccco2)c1C`?
C8 TRAIL sens: 0; aSyn 5UTR inh: -219; HIF-2a block: -202; TROY signal inh: 48; TWEAK-Fn14 inh: 59*; HSP90 inh: 0

Results for OC(c1ccccc1)c1ccncc1 (configuration not stated) ?
C8 TRAIL sens: 1; aSyn 5UTR inh: 24; HIF-2a block: 14; TROY signal inh: -4; TWEAK-Fn14 inh: -1

What do the screens show for `O=C1/C(=C\c2cccnc2)CCc2ccccc21`?
C8 TRAIL sens: 11; aSyn 5UTR inh: -26; HIF-2a block: -4; TWEAK-Fn14 inh: 92*; HSP90 inh: -1

What do the screens show for `COc1ccc(Cn2nnnc2C(C(C)C)N(Cc2ccco2)Cc2cccs2)cc1` (configuration not stated)?
C8 TRAIL sens: 4; aSyn 5UTR inh: 12; HIF-2a block: 11; TWEAK-Fn14 inh: 80*; HSP90 inh: 5

What do the screens show for `COc1cccc(NC(=O)CN(C)C(C)C(=O)NC(=O)NC2CCCCC2)c1` (configuration not stated)?
C8 TRAIL sens: -9; HIF-2a block: 1; TROY signal inh: -11; TWEAK-Fn14 inh: 11

How did Cc1ccc(S(=O)(=O)N2[C@@H](c3ccc(Cl)cc3)C(C(=O)O)=CC[C@H]2c2ccc(Cl)c(Cl)c2)cc1 do in these assays?
C8 TRAIL sens: -14; HIF-2a block: 11; TROY signal inh: 63*; TWEAK-Fn14 inh: 26

How did COC(=O)C1=CN(c2ccccc2OC)C(N)=C(C#N)C1c1cccc([N+](=O)[O-])c1 (configuration not stated) do in these assays?
C8 TRAIL sens: 20; HIF-2a block: -10

What do the screens show for `O=C(Oc1c(CN2CCOCC2)cc(Cl)c2cccnc12)c1ccccc1Br`?
C8 TRAIL sens: 55*; aSyn 5UTR inh: 48; HIF-2a block: 24; TROY signal inh: 5; TWEAK-Fn14 inh: -6; HSP90 inh: 6

What do the screens show for `Fc1cccc2sc(Nc3nc4cc5c(cc4s3)OCCO5)nc12`?
C8 TRAIL sens: 53*; aSyn 5UTR inh: -78; HIF-2a block: -58; TROY signal inh: 72*; TWEAK-Fn14 inh: 73*; HSP90 inh: 9

High-throughput results: PubChem BioAssay, several laboratories
